This is part of a sample that, as a whole, favours compounds with a hit. Of some 83,000 tested, about 20% had one in any assay.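 A percent growth of 40 corresponds to 60% growth inhibition; 0 means no net growth; -100 means all cells died. Active threshold: below 10.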 Active and inactive are the calls of the source.
Experiments:
Test in all cases: NCI-60 one-dose screen, 48 h (100 = growth as untreated, 0 = no growth, -100 = all killed)
Conditions in all cases: 10 µM unless noted
SK-MEL-2 melanoma = test system: SK-MEL-2 melanoma
SN12C renal = test system: SN12C renal
UO-31 renal = test system: UO-31 renal
TK-10 renal = test system: TK-10 renal
ACHN renal = test system: ACHN renal
A498 renal = test system: A498 renal
MOLT-4 leukemia = test system: MOLT-4 leukemia
SR leukemia = test system: SR leukemia
RPMI-8226 leukemia = test system: RPMI-8226 leukemia
OVCAR-8 ovarian = test system: OVCAR-8 ovarian
OVCAR-5 ovarian = test system: OVCAR-5 ovarian
OVCAR-4 ovarian = test system: OVCAR-4 ovarian
SK-OV-3 ovarian = test system: SK-OV-3 ovarian
IGROV1 ovarian = test system: IGROV1 ovarian
OVCAR-3 ovarian = test system: OVCAR-3 ovarian
HS 578T breast = test system: HS 578T breast
T-47D breast = test system: T-47D breast
CCRF-CEM leukemia = test system: CCRF-CEM leukemia
NCI/ADR-RES ovarian = test system: NCI/ADR-RES ovarian

Measured: growth

COc1ccc(Cc2nc(C#N)c(N3CCN(c4ccc(F)cc4)CC3)o2)cc1
inactive: SK-MEL-2 melanoma 88.2% | SN12C renal 105% | UO-31 renal 81.7% | TK-10 renal 75.1% | ACHN renal 103% | A498 renal 103% | MOLT-4 leukemia 87.7% | SR leukemia 88.9% | RPMI-8226 leukemia 93.3% | OVCAR-8 ovarian 103% | OVCAR-5 ovarian 86.7% | OVCAR-4 ovarian 79.3% | SK-OV-3 ovarian 89.6% | IGROV1 ovarian 76.8% | OVCAR-3 ovarian 96.9% | HS 578T breast 92.5% | T-47D breast 81.2%

CC(=O)c1cnc(-c2ccccc2)nc1CBr
active: SR leukemia -20.9%
inactive: SK-MEL-2 melanoma 98.3% | SN12C renal 51.2% | UO-31 renal 44.7% | TK-10 renal 79% | ACHN renal 35.3% | A498 renal 82% | CCRF-CEM leukemia 35.8% | MOLT-4 leukemia 26% | RPMI-8226 leukemia 37.7% | OVCAR-8 ovarian 89.3% | OVCAR-5 ovarian 96.3% | OVCAR-4 ovarian 79.7% | SK-OV-3 ovarian 105% | IGROV1 ovarian 89.2% | OVCAR-3 ovarian 30.1% | HS 578T breast 89% | NCI/ADR-RES ovarian 92.2% | T-47D breast 38.5%

COc1cc(/C=N/Nc2nc(-c3ccc(F)cc3)c(C#N)c(N3CCOCC3)n2)ccc1O
inactive: SK-MEL-2 melanoma 114% | UO-31 renal 81.7% | TK-10 renal 98.9% | ACHN renal 91.3% | A498 renal 87.8% | CCRF-CEM leukemia 84.1% | MOLT-4 leukemia 73.4% | SR leukemia 74.9% | RPMI-8226 leukemia 87.1% | OVCAR-8 ovarian 89.8% | OVCAR-5 ovarian 107% | OVCAR-4 ovarian 89.8% | SK-OV-3 ovarian 102% | IGROV1 ovarian 96.7% | OVCAR-3 ovarian 103% | HS 578T breast 102% | NCI/ADR-RES ovarian 102% | T-47D breast 93.6%

Cc1nc2sc(C(=O)Nc3ccccc3Cl)c(N)c2cc1C(C)O (configuration not stated)
inactive: SK-MEL-2 melanoma 75% | SN12C renal 89.4% | UO-31 renal 96.3% | TK-10 renal 81.7% | ACHN renal 96.2% | A498 renal 70.7% | CCRF-CEM leukemia 79.5% | MOLT-4 leukemia 64% | SR leukemia 33.2% | RPMI-8226 leukemia 88.1% | OVCAR-8 ovarian 95% | OVCAR-5 ovarian 97.8% | OVCAR-4 ovarian 97.9% | SK-OV-3 ovarian 78.7% | IGROV1 ovarian 92.9% | OVCAR-3 ovarian 88.8% | HS 578T breast 88.1% | NCI/ADR-RES ovarian 71.7% | T-47D breast 86.4%

C=C(C)[C@@H]1CCC=C2CC[C@]3(C)[C@H](CC[C@@H]4[C@@]5(C)CCCNC(C)(C)[C@@H]5CC[C@]43C)[C@H]21
active: SR leukemia -25.7% | RPMI-8226 leukemia -11.9% | OVCAR-8 ovarian 3.48%
inactive: SK-MEL-2 melanoma 77.9% | SN12C renal 65.2% | UO-31 renal 75.4% | TK-10 renal 104% | ACHN renal 78.7% | A498 renal 101% | CCRF-CEM leukemia 40.1% | OVCAR-5 ovarian 56.4% | OVCAR-4 ovarian 36.7% | SK-OV-3 ovarian 112% | IGROV1 ovarian 23.5% | OVCAR-3 ovarian 41.2% | HS 578T breast 97.2% | NCI/ADR-RES ovarian 55.1% | T-47D breast 60.2%

CSc1nc(-c2ccc(F)cc2)c(C#N)c(N2CCOCC2)n1
inactive: SK-MEL-2 melanoma 101% | SN12C renal 98.8% | UO-31 renal 80.3% | TK-10 renal 104% | ACHN renal 90.1% | A498 renal 74.4% | CCRF-CEM leukemia 81% | MOLT-4 leukemia 86.5% | SR leukemia 85.9% | RPMI-8226 leukemia 89.2% | OVCAR-8 ovarian 92.9% | OVCAR-5 ovarian 89.2% | OVCAR-4 ovarian 90.6% | SK-OV-3 ovarian 97.3% | IGROV1 ovarian 92% | OVCAR-3 ovarian 98.1% | HS 578T breast 91.4% | NCI/ADR-RES ovarian 97.5% | T-47D breast 79.7%

COc1cccc2c1-c1ccccc1C2=O
active: A498 renal 7.69% | CCRF-CEM leukemia 5.55% | OVCAR-3 ovarian -26.4% | NCI/ADR-RES ovarian 8.62%
inactive: SK-MEL-2 melanoma 34.3% | SN12C renal 53.9% | UO-31 renal 47.1% | TK-10 renal 66.7% | ACHN renal 50% | MOLT-4 leukemia 73.9% | SR leukemia 40.4% | RPMI-8226 leukemia 14.9% | OVCAR-8 ovarian 21.5% | OVCAR-5 ovarian 65.6% | OVCAR-4 ovarian 56.5% | SK-OV-3 ovarian 30.6% | IGROV1 ovarian 33.3% | HS 578T breast 19.6% | T-47D breast 33.2%

Cc1c(Cl)cccc1NC(=O)c1sc2nc3c(cc2c1N)CN(Cc1ccccc1)CC3
inactive: SK-MEL-2 melanoma 31.4% | SN12C renal 59.2% | UO-31 renal 58% | TK-10 renal 75% | ACHN renal 56.4% | A498 renal 36.6% | CCRF-CEM leukemia 14.5% | MOLT-4 leukemia 22.9% | SR leukemia 16.9% | RPMI-8226 leukemia 54.8% | OVCAR-8 ovarian 64.2% | OVCAR-5 ovarian 75.1% | OVCAR-4 ovarian 62.4% | SK-OV-3 ovarian 44.2% | IGROV1 ovarian 52.2% | HS 578T breast 28.6% | NCI/ADR-RES ovarian 41.4% | T-47D breast 56.8%
active: OVCAR-3 ovarian 0.716%

COc1ccc2[nH]c3nc4cnccc4cc3c2c1
inactive: SK-MEL-2 melanoma 110% | SN12C renal 101% | UO-31 renal 71.2% | TK-10 renal 111% | ACHN renal 98.3% | A498 renal 114% | CCRF-CEM leukemia 98.1% | MOLT-4 leukemia 102% | SR leukemia 103% | RPMI-8226 leukemia 101% | OVCAR-8 ovarian 97% | OVCAR-5 ovarian 128% | OVCAR-4 ovarian 101% | SK-OV-3 ovarian 95.3% | IGROV1 ovarian 89.3% | OVCAR-3 ovarian 104% | HS 578T breast 110% | NCI/ADR-RES ovarian 104% | T-47D breast 94.6%

CC(=O)c1ccc(NC(=O)CSc2nnc(-c3cc(-c4ccc(Cl)cc4)nc4ccccc34)o2)cc1
inactive: SK-MEL-2 melanoma 87.3% | UO-31 renal 86.6% | TK-10 renal 83.7% | ACHN renal 89.8% | A498 renal 105% | CCRF-CEM leukemia 60.8% | MOLT-4 leukemia 66.6% | RPMI-8226 leukemia 25.5% | OVCAR-8 ovarian 82% | OVCAR-5 ovarian 96.7% | OVCAR-4 ovarian 71.1% | SK-OV-3 ovarian 90.1% | IGROV1 ovarian 92.7% | OVCAR-3 ovarian 107% | HS 578T breast 110% | NCI/ADR-RES ovarian 83.2% | T-47D breast 79.1%
active: SR leukemia 0.55%

CCOCc1cc(C(C)(C)C)ccc1O
inactive: SK-MEL-2 melanoma 110% | SN12C renal 102% | UO-31 renal 94.5% | TK-10 renal 93.8% | ACHN renal 105% | A498 renal 74.2% | CCRF-CEM leukemia 101% | MOLT-4 leukemia 99.4% | SR leukemia 88.7% | RPMI-8226 leukemia 106% | OVCAR-8 ovarian 95.4% | OVCAR-5 ovarian 105% | OVCAR-4 ovarian 103% | SK-OV-3 ovarian 97.8% | IGROV1 ovarian 107% | OVCAR-3 ovarian 115% | HS 578T breast 99.2% | NCI/ADR-RES ovarian 103% | T-47D breast 98.6%

CN1CC=C(c2cc(NC(=O)Nc3ccc(Oc4ccnc(NC(=O)C5CC5)c4)c(F)c3)cc(C(F)(F)F)c2)CC1
active: SK-MEL-2 melanoma -42.8% | SN12C renal 2.74% | TK-10 renal -2.39% | ACHN renal -1.41% | A498 renal -27.9% | CCRF-CEM leukemia 1.49% | MOLT-4 leukemia -4.01% | SR leukemia -18.3% | RPMI-8226 leukemia -28% | OVCAR-8 ovarian -2.13% | OVCAR-5 ovarian 7.5% | OVCAR-4 ovarian 3.24% | IGROV1 ovarian 2.9% | OVCAR-3 ovarian 8.26% | HS 578T breast -17.3% | T-47D breast -0.194%
inactive: SK-OV-3 ovarian 17.1% | NCI/ADR-RES ovarian 44.7%
